The panel holds about 83,000 compounds, 20% with a hit somewhere; the sample as a whole holds those more often.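 Step 1: grow cells in 96-well plates. Step 2: add test compound at a single concentration. Step 3: incubate 48 h. Step 4: record percent growth.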 Unmarked numbers belong to inactive results. Active and inactive are the calls of the source. Rule for the calls: active = growth percent below 10; inactive = the rest.
Experiments:
Experiment in all cases: NCI-60 one-dose screen, 48 h (100 = growth as untreated, 0 = no growth, -100 = all killed)
Settings in all cases: 10 µM unless noted
NCI-H23 lung = system: NCI-H23 lung
NCI-H226 lung = system: NCI-H226 lung
NCI-H322M lung = system: NCI-H322M lung
HOP-62 NSCLC = system: HOP-62 NSCLC
NCI-H460 lung = system: NCI-H460 lung
HOP-92 NSCLC = system: HOP-92 NSCLC
NCI-H522 lung = system: NCI-H522 lung
A549/ATCC NSCLC = system: A549/ATCC NSCLC
786-0 renal = system: 786-0 renal
COLO 205 colon = system: COLO 205 colon
DU-145 prostate = system: DU-145 prostate
K-562 leukemia = system: K-562 leukemia
MALME-3M melanoma = system: MALME-3M melanoma
MDA-MB-231 breast = system: MDA-MB-231 breast
RXF 393 renal = system: RXF 393 renal
SF-268 CNS = system: SF-268 CNS
SF-295 CNS = system: SF-295 CNS
SF-539 CNS = system: SF-539 CNS
UACC-257 melanoma = system: UACC-257 melanoma
M14 melanoma = system: M14 melanoma

Row | Compound | growth (NCI-H23 lung) | growth (NCI-H226 lung) | growth (NCI-H322M lung) | growth (HOP-62 NSCLC) | growth (NCI-H460 lung) | growth (HOP-92 NSCLC) | growth (NCI-H522 lung) | growth (A549/ATCC NSCLC) | growth (786-0 renal) | growth (COLO 205 colon) | growth (DU-145 prostate) | growth (K-562 leukemia) | growth (MALME-3M melanoma) | growth (MDA-MB-231 breast) | growth (RXF 393 renal) | growth (SF-268 CNS) | growth (SF-295 CNS) | growth (SF-539 CNS) | growth (UACC-257 melanoma) | growth (M14 melanoma)
1 | Cc1ccccc1-n1nnc(C(=O)Nc2nc3ccc(F)cc3s2)c1C | 55.7% | 48.4% | 71.2% | 86% | 65.7% | 55.7% | 66.4% | 64.5% | 76.2% | 80.5% | 66.9% | 35.3% | 50.6% | 82% | 65.6% | 73% | 60.5% | 79.9% | 55.7% | 49.3%
2 | CC1(C)C(=O)/C(=C\c2ccco2)C[C@]2(C)[C@H]3CC=C4[C@@H]5C[C@](C)(C(=O)O)CC[C@]5(C)CC[C@@]4(C)[C@]3(C)CC[C@@H]12 | -64% [100 µM] (active) | -29.3% [100 µM] (active) | -91.9% [100 µM] (active) | -67.7% [100 µM] (active) | -73.5% [100 µM] (active) | -82.8% [100 µM] (active) | -64.4% [100 µM] (active) | -67.6% [100 µM] (active) | -53.6% [100 µM] (active) | -62.2% [100 µM] (active) | -33.5% [100 µM] (active) | 4.42% [100 µM] (active) | -70% [100 µM] (active) | -58.5% [100 µM] (active) | -85.6% [100 µM] (active) | -77.7% [100 µM] (active) | -48.8% [100 µM] (active) | -77.5% [100 µM] (active) | -49.3% [100 µM] (active) | -43.4% [100 µM] (active)
3 | COc1c(C(C)=O)c(OCCCCOc2c(C(C)=O)c(OC)c3ccoc3c2OC)c(OC)c2occc12 | 68.8% | 65.4% | 85.2% | 117% | 80.1% | 57.3% | -7.73% (active) | 64.7% | 89% | 77% | 116% | 54.3% | 48.8% | 82.7% | 80.7% | 84.3% | 19.7% | 105% | 73.3% | 99.3%
4 | Cc1cccc([N+](=O)[O-])c1I | 105% | 102% | 112% | 101% | 111% | 87.4% | 93.8% | 102% | 108% | 110% | 116% | 141% | 116% | 102% | 111% | 105% | 101% | 105% | 96.7% | 108%
5 | CNC(=O)c1cc(Oc2ccc3nc(NC(=O)c4ccc5ncccc5c4)sc3c2)ccn1 | 92.7% | 68.6% | 99% | 112% | 98.6% | 110% | 54.3% | 76.5% | 98.4% | 95.8% | 105% | 93.7% | 80.5% | 98.6% | 109% | 97.4% | 86.9% | 107% | 93.1% | 102%
6 | CCCCC(CC)COC(=O)C[N+](C)(C)CCOC(c1ccccc1)c1ccccc1 (stereo not given) | 42% | 54.1% | 88.7% | 60.6% | 65.2% | -12.2% (active) | -24.5% (active) | 88.3% | 77.7% | -28% (active) | 85.1% | 14.6% | 30.8% | 29.3% | -4.09% (active) | 49% | 74.4% | 69.7% | 2.69% (active) | 20.3%
7 | COc1ccc2c(c1)C(C)Cc1c(Cl)ncnc1N2C (stereo not given) | 7.68% (active) | -3.41% (active) | 36.1% | 11.8% | 16.6% | 6.91% (active) | -49.9% (active) | 15% | 7.84% (active) | -66% (active) | 35.3% | 9.21% (active) | 41.4% | -45.3% (active) | -8.62% (active) | 10.5% | 15.2% | 28% | 13.6% | 12.1%
8 | Cc1cc(C)nc(SCC(=O)Nc2cccc(N=Cc3ccccc3O)c2)n1 | 98% | 93.8% | 101% | 102% | 101% | 77.4% | 86.6% | 101% | 103% | 105% | 104% | 96.2% | 101% | 89.5% | 101% | 98.7% | 102% | 100% | 103% | 98.2%
9 | CC[C@]12C=CCN3CC[C@@]4(c5ccc(OC)cc5N(C)[C@H]4[C@@](O)(C(=O)OC)[C@@H]1OC(=O)CCC(=O)O[C@H]1CC[C@H]4[C@@H]5CCC6=CC(=O)CC[C@@H]6[C@H]5CC[C@]14C)[C@@H]32 | 12.9% [100 µM] | -18.3% [100 µM] (active) | 36.1% [100 µM] | 21.9% [100 µM] | 1.51% [100 µM] (active) | -20.3% [100 µM] (active) | 3.35% [100 µM] (active) | 14.5% [100 µM] | 10.2% [100 µM] | -87.6% [100 µM] (active) | 26% [100 µM] | 7.54% [100 µM] (active) | -16.4% [100 µM] (active) | -39.4% [100 µM] (active) | -27.5% [100 µM] (active) | 31.9% [100 µM] | 4.5% [100 µM] (active) | -40.4% [100 µM] (active) | 14.8% [100 µM] | 1.67% [100 µM] (active)
10 | C=CCc1nc2ccccc2s1 | 95.7% | 101% | 106% | 100% | 104% | 98.6% | 86.6% | 103% | 108% | 113% | 114% | 96.9% | 115% | 103% | 122% | 108% | 117% | 119% | 90.4% | 108%
11 | COc1cc(-c2nc(SCCC(C)C)nc(Nc3ccccc3)c2C#N)cc(OC)c1OC | 97.1% | 101% | 103% | 114% | 101% | 86.8% | 80.6% | 91.5% | 91.7% | 99.1% | 97.1% | 93.7% | 104% | 59.8% | 114% | 95.9% | 100% | 96.2% | 107% | 100%
12 | CCOc1cc(/C=N\NC(=O)N/N=C/c2ccc(O)c(OCC)c2)ccc1O | 33% | 55.5% | 50.7% | 38.9% | 11.8% | 80.7% | -18.6% (active) | 59.4% | 28.6% | 42.7% | 14.9% | 10.6% | 60.2% | 51.5% | 24.9% | 45.7% | 18% | -9.06% (active) | 61.9% | 19.3%
13 | CC1=CC[C@@H]2C(C)(C)C(=O)CC[C@@]2(C)[C@@H]1COc1ccc2ccc(=O)oc2c1 | 83% | 43.8% | 89.3% | 97.5% | 89.2% | 73.9% | 53.6% | 62.2% | 89.9% | 71.1% | 88.3% | 60.1% | 78% | 89.4% | 68.6% | 86.4% | 69% | 87.5% | 91.4% | 89%
14 | CC(C)=CC/C=C(/C)[C@H]1CC[C@]2(C)[C@@H]1CC[C@@H]1[C@@]3(C)CCC(=O)NC(C)(C)[C@@H]3CC[C@]12C | 13.6% [100 µM] | -1.12% [100 µM] (active) | 36.1% [100 µM] | 14.3% [100 µM] | -16.7% [100 µM] (active) | -6.9% [100 µM] (active) | -58% [100 µM] (active) | 15.3% [100 µM] | -33% [100 µM] (active) | -0.368% [100 µM] (active) | 12.2% [100 µM] | 6.71% [100 µM] (active) | -85.2% [100 µM] (active) | -35.9% [100 µM] (active) | -72.3% [100 µM] (active) | 10.9% [100 µM] | -22.5% [100 µM] (active) | -92.2% [100 µM] (active) | 14.8% [100 µM] | 15.7% [100 µM]

— PubChem BioAssay (NCI)
